These results are taken from ChEMBL document CHEMBL3988442, “University of Dundee, Small-Polar-MMV Screening Library” (2021).

Molecules are shown by their SMILES. Out of some 53,000 compounds screened, about 900 (1.7%) showed an effect of 50% or more. Many of the other results were omitted from the sample, so strong results are more common in it than they were.

The test has as its system Mycobacterium tuberculosis. The experiment in a line: Cornell - Phenotypic assay to identify agents that inhibit growth of Mycobacterium tuberculosis. It counts as functional. Also noted: scale not given: direction of the effect not stated beside the values. As to conditions: 10 mM as filed; unlikely as a test dose.
`CC(C)CC(=O)N1Cc2ccccc2CC1C(=O)Nc1nncs1` (configuration not stated): the “Percent Effect” value came to 29.19%. Then `Cc1nn(CC(C)C)c(N(C)C)c1CNCc1cc2ccccc2[nH]1`, with 72.88%. Then `COCCNC(=O)Cn1c(-c2ccco2)cc2cccnc21`, with 49.86%; and `CCOC(C)c1nc(Cn2cccn2)cs1` (configuration not stated), with 9.263%; and `CN(C)c1ncc(-c2cc(C(=O)O)n(CC3CC3)c2)cn1`, with 80.35%. Take `Cc1nn(C)c2c(=O)n(CC(=O)NCCC(C)C)ccc12`: the “Percent Effect” value turned out to be 2.416%. For `CC(C)(C)CNC(=O)c1ccc(C(=O)O)nc1` the value was 11.56%; for `Cc1cc(N(C)C)nc(C2(C)CCCNC2)n1` (configuration not stated), -30.33%. As to `Cc1csc(C2(NCc3csc(C4CC4)n3)CCCC2)n1`, the “Percent Effect” value is recorded as 19.76%. For `CC(C)Oc1ccccc1C1CC(=O)Nc2nc(N3CCOCC3)sc21` (configuration not stated) the value was 106.3%. Then `CCn1nc(C)c2ncnc(N(C)C)c21`, with -48.95%; and `Cc1cc(-c2cc(N)c(=O)n(CC(=O)NCC3CCCCC3)n2)c(C)o1`, with -31.85%; and `O=C(c1cc(C2CC2)on1)N1C[C@H]2CC[C@](O)(c3ccccc3F)[C@H]2C1`, with 7.092%. Turning to `O=C(c1ccc(COc2ccccc2Cl)o1)N1N=CCC1(O)C(F)(F)F` (configuration not stated), the “Percent Effect” value is on record as 1.91%. Then `Cn1cnc2c1CCN(CCS(=O)(=O)c1ccc(Cl)cc1)C2`, with -6.56%. Regarding `c1cc(CN2CCCC2c2noc(C3CC3)n2)on1` (configuration not stated), the “Percent Effect” value is listed as -61.35%. Then `CN(Cc1nc2ccccc2n1C)C(=O)CCc1cscn1`, with 3.18%; and `CN(C)CC(=O)N1CCN(C(=O)c2cccc3[nH]ncc23)CC1`, with 11.64%; and `O=C(CN1CCc2cncnc2C1)Nc1ccc(Cl)cn1`, with -14.12%. For `O=C(C[S+]([O-])Cc1cccc(Cl)c1)NC1CCCC1` (configuration not stated) the value was 37.46%; for `CCC(CO)N(Cc1cccnc1)C(=O)c1ccncc1F` (configuration not stated), 1.978%.

As to `Fc1cccc(Cl)c1CNCCOc1ccccn1`, the “Percent Effect” value stood at 41.65%.

For `Cc1cccc(NS(=O)(=O)c2ccc(C#N)nc2)c1C#N`, the “Percent Effect” value turned out to be 105.8%.

In the case of `COCc1cc(CNCc2c(C)n(CC(N)=O)c3ccccc23)n[nH]1`, the “Percent Effect” value is given as 35.48%. Then `CCn1nccc1CN(C)c1nc(N)nc2c1nc(C)n2C`, with -2.939%; and `COc1ncc(-c2cc(NC3CCCC3)nc3[nH]ccc23)c(OC)n1`, with 89.73%; and `Cc1cc(NC(=O)C(C)N2CCN(c3ccccc3F)CC2)no1` (configuration not stated), with 2.813%. As to `COc1ccc(Cl)cc1CCNC(=O)NCc1ccncc1`, the “Percent Effect” value came out at 59.54%.

Take `CCS(=O)(=O)Nc1cnn(Cc2cccc(F)c2)c1`: the “Percent Effect” value was 14.06%. Then `CCCc1ccc(C(C)Nc2ncnc3c2CCNC3)cc1` (configuration not stated), with 32.1%. Then `COc1cccc2ccc(N3CCC(O)(C(=O)O)CC3)nc12`, with -24.68%. For `N#Cc1c(Cl)nsc1NCc1ccc(N2CCC(CO)CC2)cc1` the value was 51.2%; for `CC(C)c1nccn1-c1nccnc1C1CCCN1Cc1cccnc1` (configuration not stated), -9.727%.

With `COCCOc1ccc(Cl)c(C(=O)N2CCN(CCO)CC2)n1`, the “Percent Effect” value was -16.9%. For `c1ccc(N2CCOCC3(CCCN(c4nccs4)C3)C2)nc1` (configuration not stated) the value was 23.66%; for `COc1ccccc1CCC(=O)N1CCCC(OCc2cccnc2)C1` (configuration not stated), -21.64%.

Turning to `O=C(Cc1cccs1)N1CC[C@H]2[C@@H]1CCC(=O)N2c1cccnc1.O=C(O)C(F)(F)F`, the “Percent Effect” value was 4.016%. For the molecule `CC(=O)N1CCC(C(=O)N2CCC2c2nc(-c3ccc(C)s3)no2)CC1` (configuration not stated), the “Percent Effect” value is -6.67%.

Regarding `CCc1ccccc1NCc1nc2[nH]c(C)c(C)c(=O)n2n1`, the “Percent Effect” value is reported as -10.14%. Regarding `CCS(=O)(=O)CC(=O)Nc1cc(-c2cccc(F)c2F)n[nH]1`, the “Percent Effect” value is on record as 15.94%. Then `CCN(CC)C(=O)CSc1nnc(CCNC(=O)OC(C)(C)C)o1`, with -12.06%. Then `Cn1cccc1CN(C(=O)CC(CC(=O)O)c1cccs1)C1CC1` (configuration not stated), with 104.7%; and `CCN(CC)C(=O)c1cc(C2(C)CCN(C(C)=O)CC2)nc(C)n1`, with 3.743%.

On to `CO[C@H]1CCN(Cc2nccs2)C[C@@H]1Cc1ccccc1`, for which the “Percent Effect” value was 32.3%. For `Cc1cc(=O)[nH]c(-n2nc(-c3cccs3)cc2N)n1` the value was 98.99%; for `O=C(Cc1ccncc1)N(CCO)CCSc1ccc(Cl)cc1`, 12.99%; for `COc1c(CC2CC(C(=O)O)=NO2)c(Br)c2c(c1OC)OCO2` (configuration not stated), 14.91%. For `CC1(c2ccccc2)CCCN(Cc2cncn2C2CC2)C1` (configuration not stated) the value was -6.001%; for `O=C(Nc1cccc(C(F)(F)F)c1)N1CCN(CCn2ccnc2)CC1`, 98.5%. Then `COc1cc(CC2CC(C(N)=O)=NO2)cc2c1OCO2` (configuration not stated), with 13.11%; and `Cc1c(CN2CCOCC2)c(O)n(CCc2ccccc2)c(=O)c1C#N`, with 66.79%.

Turning to `COc1cccc(NC(=O)CN2CCN(S(C)(=O)=O)CC2)c1`, the “Percent Effect” value was determined as 13.93%. For `O=C(COc1ccc(-c2ccccc2)nc1)NCC1CC1` the value was 18.89%. Then `COc1ccc(CNC(=O)CNc2cc3c(cc2Cl)OCCO3)cc1`, with -25.81%; and `O=C(O)C(F)(F)F.c1cncc(C2CC3(CCN(c4cnccn4)CC3)c3ccccc32)c1` (configuration not stated), with 50.88%; and `Cc1c(C(=O)N(C)CC(F)(F)F)nnn1-c1ccc(F)cc1`, with 26.05%. As for `CCc1cc(C(=O)N2CCC(c3cc4ncccc4cn3)CC2)no1`, the “Percent Effect” value is on record as -43.86%. Then `Cc1cc(NC(=O)NCC(C)N2CCc3ccccc32)no1` (configuration not stated), with 26.44%; and `COc1cccc(CC2CCCN2Cc2nccn2C)c1` (configuration not stated), with 13.47%. Turning to `CCc1noc(C(C)N2CCN(c3ccc(C#N)cn3)CC2)n1` (configuration not stated), the “Percent Effect” value is given as -10.8%. Then `Cn1cc(NC(=O)N2CCC(NS(C)(=O)=O)CC2)ccc1=O`, with 73.41%; and `N#Cc1nccnc1N1CCC(CSc2ccccc2)C1` (configuration not stated), with 53.28%. Then `CCOc1cc(C(=O)N2CCCC(c3noc(C)n3)C2)ccc1OC` (configuration not stated), with 13.87%. For `COCCNc1ccc(CC2CCCN(C3CCCC3)C2)nn1` (configuration not stated) the value was 39.43%; for `CC(=O)NCCC1CCCCN1S(=O)(=O)c1cccc(Cl)c1` (configuration not stated), -47.8%.

In the case of `O=C(O)C1CCCN1c1nc(-c2ccc(Cl)c(Cl)c2)cc(C(F)(F)F)n1` (configuration not stated), the “Percent Effect” value is recorded as 67.65%. Then `CCc1ccc(-c2ncc3c(n2)N(C)CCN(CCN(C)C)C3=O)cc1`, with 13.52%; and `CC(=O)NCCNC(=O)Nc1ccc(Br)cc1C(C)C`, with -45.7%; and `COc1cccc(CNC(=O)Cn2ccc3c(C)nn(C)c3c2=O)c1`, with 4.678%. For `Cc1[nH]/c(=N\C(=O)c2csc(NC3CC3)n2)sc1C` the value was 53.16%; for `CCCC1(CO)CCCN(c2ncnc3c2c(C)nn3C)C1` (configuration not stated), -13.93%. Regarding `COc1ccc(NC(=O)C(c2ccc(OC)cc2)N2CCOCC2)cc1` (configuration not stated), the “Percent Effect” value is reported as -0.3618%. `COCC1CCN(C(=O)c2cn(Cc3ccccc3F)nn2)CC1`: the “Percent Effect” value is listed as 25.9%.

As for `Cc1nc(C(=O)Nc2cccnc2)c(C(C)C)s1`, the “Percent Effect” value worked out at 51.63%. Then `CCc1nnc(CN(C)c2nccc(CCC(F)(F)F)n2)o1`, with 6.8%; and `COCCOc1ccc(NC(=O)N(CCO)C2CC2)cn1`, with 5.522%; and `Cc1cnn(CC2CCCN2Cc2nnc(C(C)C)o2)c1` (configuration not stated), with -69.76%.

For the molecule `N#Cc1nccnc1N1CCC(Cc2ccccc2)C1` (configuration not stated), the “Percent Effect” value was 17.71%. For `COCCN(C)CC(=O)N1C[C@@H](C)[C@](O)(C(C)C)C1` the value was 28.76%; for `CN1CCN(Cc2cn3c(n2)CN(Cc2ccncc2)CC3)CC1`, -19.75%; for `CCOCC(=O)N1CCCn2c(CN3CCOCC3)nnc2C1`, 18.04%.

On to `COc1c(CC2CC(CO)=NO2)c(Br)c2c(c1OC)OCO2` (configuration not stated), for which the “Percent Effect” value stood at -3.025%. Then `Cc1noc(C)c1CN1CCOCC12CCN(c1nccs1)CC2.O=C(O)C(F)(F)F`, with -2.189%. Then `COCC1CCN(c2nc(C(C)(C)C)nc3c2cnn3C)C1` (configuration not stated), with 57.26%; and `CCOCC(=O)NCCc1nc(C)cc(C(F)(F)F)n1`, with 8.236%. Consider `COCCn1ccc2c(C(=O)Nc3nc4c(s3)CCC4)cccc21`, for which the “Percent Effect” value was 15.95%. As for `CN(C)CCOC1CC2(CCN(c3cnccn3)CC2)c2ccccc21.O=C(O)C(F)(F)F` (configuration not stated), the “Percent Effect” value is reported as -38.38%.

In the case of `CN(C)C(=O)[C@@H]1CCO[C@@H]2CCN(CCc3ccccc3)C[C@@H]21.O=C(O)C(F)(F)F`, the “Percent Effect” value is recorded as 4.406%. For `O=C(O)C(F)(F)F.O=C(O)C(F)(F)F.O=C(O)C(F)(F)F.c1cc(CNCC2OCCc3cn(CC4CCOCC4)nc32)ccn1` (configuration not stated) the value was -7.498%; for `CCC1CN(CCCO)c2ccccc2O1` (configuration not stated), 66.97%; for `CNc1cc(CCNS(=O)(=O)c2ccccc2)nc(-c2ccccn2)n1`, 45.23%. Regarding `O=C1NCCCc2[nH]c(Cc3cccc(Cl)c3)nc21`, the “Percent Effect” value is -7.355%.

Regarding `CN(Cc1noc(C(C)(C)C)n1)Cc1ccccc1N1CCCCC1`, the “Percent Effect” value came to 2.184%. For `COCC(NC(=O)c1cnc(-c2ccncc2)nc1)c1ccnn1C` (configuration not stated) the value was 1.357%; for `CC(C)c1cc(C2CCCN2C(=O)c2cn3ccsc3n2)no1` (configuration not stated), 31.59%; for `Br.O=C(CN(C1=NCCCC1)c1ccccc1)c1ccc(OC(F)F)cc1`, 62.24%. For `CCN1CCCC(NC(=O)CCn2c(C(F)F)cc3cccnc32)C1` (configuration not stated) the value was 6.84%; for `CN(Cc1cc2cc(F)ccc2[nH]1)c1cc(C2CCCNC2)ncn1` (configuration not stated), 13.11%; for `Cc1csc(CN2CC(CO)Oc3ccccc32)n1` (configuration not stated), 26.95%. For `Cc1noc(C)c1CNCc1nn(-c2ccccc2)c2c1CCC2` the value was -25.17%; for `Cn1cc(-c2csc(N3CCN(C(=O)OC(C)(C)C)CC3)n2)cn1`, 78.03%; for `NC(=O)CCSc1n[nH]c(-c2ccc3c(c2)CCC3)n1`, 8.887%.
